Consider four molecules from PubChem BioAssay (EPA / NIEHS).

Common to all, as to conditions: mRNA level, 48 h; actives raise or lower the signal
Read-out in one assay: Caspase-3 (Homo sapiens) (UniProt P42574)
The assay is described as follows: LTEA_HepaRG_CASP3: Life Technologies and Expression Analysis (LTEA) Assay for cysteine-aspartic acid protease (CASP3) using HepaRG (AID 2283477). The method, boiled down: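 Transcript-level assay: CASP3 mRNA in human HepaRG after 48 h treatment, eight half-log concentrations from 100 uM in 0.5% DMSO, quantified by qRT-PCR.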

Read-out in assay [1]: Cytochrome P450 (CYP24A1), CYP24A1 (gene 1591)
Nature of the assay: LTEA_HepaRG_CYP24A1: Life Technologies and Expression Analysis (LTEA) Assay for Cytochrome P450 (CYP24A1) using HepaRG (AID 2283478). Summed up:
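Gene expression of CYP24A1 by TaqMan qRT-PCR in HepaRG after 48 h treatment, highest concentration 100 uM; activity fitted in both directions relative to DMSO vehicle.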

Read-out in assay [2]: Cytochrome P450 (CYP1A2), CYP1A2 (gene 1544)
The assay is described as follows: LTEA_HepaRG_CYP1A2: Life Technologies and Expression Analysis (LTEA) Assay for Cytochrome P450 (CYP1A2) using HepaRG (AID 2283479). Summed up:
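In duplicate wells, HepaRG cultures maintained in 0.5% DMSO were treated 48 h across an 8-point, half-log series topping at 100 uM; phenobarbital (1 mM) served as induction control. Expression was read by qRT-PCR.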

Read-out in assay [3]: cysteine-aspartic acid protease (CASP8), CASP8 (gene 841)
Nature of the assay: LTEA_HepaRG_CASP8: Life Technologies and Expression Analysis (LTEA) Assay for cysteine-aspartic acid protease (CASP8) using HepaRG (AID 2283480). The method, boiled down: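 Differentiated HepaRG cells in serum-free induction medium, 48 h exposure, eight-point half-log series from 100 uM in 0.5% DMSO, duplicates. CASP8 mRNA by qRT-PCR, normalized to ACTB, GAPDH, POLR2A; bidirectional fit versus DMSO.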

Read-out in assay [4]: Cytochrome P450 (CYP2B6), CYP2B6 (gene 1555)
The assay is described as follows: LTEA_HepaRG_CYP2B6: Life Technologies and Expression Analysis (LTEA) Assay for Cytochrome P450 (CYP2B6) using HepaRG (AID 2283481). The method, boiled down: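 Human HepaRG, 48 h dosing, 0.5% DMSO vehicle, top dose 100 uM. CYP2B6 transcript by qRT-PCR, housekeeping-normalized, bidirectional curve fit.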

Read-out in assay [5]: Cytochrome P450 2C19 (Homo sapiens) (UniProt P33261)
Nature of the assay: LTEA_HepaRG_CYP2C19: Life Technologies and Expression Analysis (LTEA) Assay for CYP2C19 using HepaRG (AID 2283482). The method, boiled down: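 Endpoint: CYP2C19 mRNA change, bidirectional fit vs 0.5% DMSO. Cells: HepaRG, 48 h exposure, eight-point series topping at 100 uM. Quantitation: qRT-PCR normalized to ACTB, GAPDH, POLR2A.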

Read-out in another assay: CYP2C8 (gene 1558)
Nature of the assay: LTEA_HepaRG_CYP2C8: Life Technologies and Expression Analysis (LTEA) Assay for CYP2C8 using HepaRG (AID 2283483). The method, boiled down:
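Differentiated HepaRG cells in serum-free induction medium exposed 48 h in duplicate to 8 half-log concentrations from 100 uM in 0.5% DMSO. CYP2C8 mRNA by qRT-PCR normalized to ACTB, GAPDH, POLR2A; bidirectional fit versus DMSO.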

Read-out in the next assay: CYP2C9 (gene 1559)
The assay is described as follows: LTEA_HepaRG_CYP2C9: Life Technologies and Expression Analysis (LTEA) Assay for CYP2C9 using HepaRG (AID 2283484). The method, boiled down:
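Differentiated human HepaRG cells in serum-free induction medium were exposed 48 h to chemicals in 8-point half-log series from 100 uM (0.5% DMSO), in duplicate. CYP2C9 mRNA was measured by qRT-PCR, normalized to ACTB/GAPDH/POLR2A, with bidirectional fitting versus DMSO.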

Read-out in another assay: CYP2E1 (gene 1571)
The assay is described as follows: LTEA_HepaRG_CYP2E1: Life Technologies and Expression Analysis (LTEA) Assay for CYP2E1 using HepaRG (AID 2283485). Summed up: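 Differentiated HepaRG cells were treated in duplicate for 48 h with chemicals in 0.5% DMSO, from 100 uM downward in half-log dilutions. RNA was then analysed by qRT-PCR for CYP2E1 induction or loss.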

Read-out in a further assay: CYP4A11 (gene 1579)
The assay is described as follows: LTEA_HepaRG_CYP4A11: Life Technologies and Expression Analysis (LTEA) Assay for CYP4A11 using HepaRG (AID 2283486). The method, boiled down:
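Human hepatic HepaRG cultures receive duplicate 48 h exposures across a concentration-response series topping at 100 uM. Expression changes in CYP4A11 are measured by qRT-PCR relative to DMSO controls.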

Read-out in assay [6]: Cytochrome P450 3A4 (Homo sapiens) (UniProt P08684)
Nature of the assay: LTEA_HepaRG_CYP3A4: Life Technologies and Expression Analysis (LTEA) Assay for CYP3A4 using HepaRG (AID 2283487). The method, boiled down: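 HepaRG, 48 h exposure, 8-pt CRC from 100 uM (half-log), 0.5% DMSO, duplicates; serum-free induction medium. Readout: CYP3A4 mRNA, qRT-PCR, ACTB/GAPDH/POLR2A normalization. Bidirectional fit vs DMSO.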

Read-out in assay [7]: DNA damage-inducible transcript 3 (DDIT3), DDIT3 (gene 1649)
The assay is described as follows: LTEA_HepaRG_DDIT3: Life Technologies and Expression Analysis (LTEA) Assay for DNA damage-inducible transcript 3 (DDIT3) using HepaRG (AID 2283488). Summed up:
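Changes in DDIT3 transcript, in either direction relative to 0.5% DMSO vehicle, were quantified by TaqMan qRT-PCR after 48 h chemical exposure of HepaRG cells at 8 concentrations, maximum 100 uM.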

Read-out in assay [8]: Pro-epidermal growth factor (Homo sapiens) (UniProt P01133)
The assay is described as follows: LTEA_HepaRG_EGF: Life Technologies and Expression Analysis (LTEA) Assay for Epidermal growth factor (EGF) using HepaRG (AID 2283489). The method, boiled down:
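Concentration-response mRNA assay: HepaRG cells dosed 48 h (max 100 uM, 0.5% DMSO), EGF measured by qRT-PCR and normalized to ACTB/GAPDH/POLR2A.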

Read-out in assay [9]: Early growth response protein 1 (EGR1) transcription factor, EGR1 (gene 1958)
The assay is described as follows: LTEA_HepaRG_EGR1: Life Technologies and Expression Analysis (LTEA) Assay for Early growth response protein 1 (EGR1) transcription factor using HepaRG (AID 2283490). Summed up: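 Differentiated HepaRG cells in serum-free induction medium exposed 48 hours, duplicate, to 8 half-log concentrations up to 100 uM in 0.5% DMSO. EGR1 mRNA measured by TaqMan qRT-PCR, normalized to ACTB, GAPDH, POLR2A; bidirectional fit versus DMSO.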

Read-out in assay [10]: Cytochrome P450 3A7 (Homo sapiens) (UniProt P24462)
The assay is described as follows: LTEA_HepaRG_CYP3A7: Life Technologies and Expression Analysis (LTEA) Assay for CYP3A7 using HepaRG (AID 2283492). Summed up:
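qRT-PCR of CYP3A7 in HepaRG lysates after 48 h treatment; concentration-response (8 points, max 100 uM) analysed bidirectionally relative to 0.5% DMSO controls.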

Read-out in the next assay: CYP3A5 (gene 1577)
The assay is described as follows: LTEA_HepaRG_CYP3A5: Life Technologies and Expression Analysis (LTEA) Assay for CYP3A5 using HepaRG (AID 2283493). The method, boiled down:
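mRNA induction or loss of CYP3A5 assessed in HepaRG after 48 h dosing, 100 uM top concentration, duplicate wells; TaqMan qRT-PCR with ACTB, GAPDH, POLR2A normalization; 0.5% DMSO as negative control.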

Read-out in assay [11]: Fatty Acid-Binding Protein 1 (FABP1), FABP1 (gene 2168)
Nature of the assay: LTEA_HepaRG_FABP1: Life Technologies and Expression Analysis (LTEA) Assay for Fatty Acid-Binding Protein 1 (FABP1) using HepaRG (AID 2283494). The method, boiled down: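 Differentiated human HepaRG cells exposed 48 h in serum-free induction medium to eight half-log concentrations up to 100 uM (0.5% DMSO), duplicate. FABP1 mRNA by qRT-PCR, normalised to ACTB, GAPDH, POLR2A; bidirectional fitting against DMSO.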

Read-out in assay [12]: Cytochrome P450 4A22 (Homo sapiens) (UniProt Q5TCH4)
Nature of the assay: LTEA_HepaRG_CYP4A22: Life Technologies and Expression Analysis (LTEA) Assay for Cytochrome P450 4A22 (CYP4A22) using HepaRG (AID 2283495). The method, boiled down: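 Concentration-response (8 points, max 100 uM, 0.5% DMSO) in human HepaRG liver cells after 48 h exposure. CYP4A22 mRNA by TaqMan qRT-PCR with housekeeping-gene normalization.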

Read-out in assay [13]: Cytochrome P450 7A1 (Homo sapiens) (UniProt P22680)
Nature of the assay: LTEA_HepaRG_CYP7A1: Life Technologies and Expression Analysis (LTEA) Assay for Cytochrome P450 7A1 (CYP7A1) using HepaRG (AID 2283496). Summed up: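 Gene expression endpoint in human HepaRG liver cells treated for 48 h with test chemicals (up to 100 uM, 0.5% DMSO). Values come from bidirectional concentration-response fitting versus DMSO.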

Read-out in assay [14]: Ezrin (EZR), EZR (gene 7430)
Nature of the assay: LTEA_HepaRG_EZR: Life Technologies and Expression Analysis (LTEA) Assay for Ezrin (EZR) using HepaRG (AID 2283491). Summed up: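 Read-out is EZR transcript level by qRT-PCR, normalized to three housekeeping genes and fitted bidirectionally against the DMSO control. Human HepaRG cells received test chemicals for 48 h at eight half-log concentrations up to 100 uM in 0.5% DMSO.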

Activity calls are given as the source filed them. The calls were made as follows: active = hit-call score of the fitted dose curve at least 0.9, where 1 is the maximum; inactive = score below 0.9.

Sequence of Cytochrome P450 3A7 (Homo sapiens) (P24462 whole entry, looked up): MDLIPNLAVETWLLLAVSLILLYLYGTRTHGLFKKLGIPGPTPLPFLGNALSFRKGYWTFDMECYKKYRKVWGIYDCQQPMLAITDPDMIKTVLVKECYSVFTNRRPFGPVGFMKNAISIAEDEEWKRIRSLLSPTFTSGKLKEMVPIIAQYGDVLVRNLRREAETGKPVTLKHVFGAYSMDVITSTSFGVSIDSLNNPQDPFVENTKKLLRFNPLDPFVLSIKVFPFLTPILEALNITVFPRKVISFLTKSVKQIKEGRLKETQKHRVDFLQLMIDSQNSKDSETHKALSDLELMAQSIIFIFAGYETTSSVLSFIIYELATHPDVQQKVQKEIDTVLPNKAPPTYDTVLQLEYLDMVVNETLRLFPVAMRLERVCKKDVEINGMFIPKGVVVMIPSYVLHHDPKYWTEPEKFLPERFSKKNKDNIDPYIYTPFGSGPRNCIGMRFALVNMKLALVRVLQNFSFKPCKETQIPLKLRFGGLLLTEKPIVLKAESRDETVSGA
Sequence of Caspase-3 (Homo sapiens) (P42574 whole entry, looked up): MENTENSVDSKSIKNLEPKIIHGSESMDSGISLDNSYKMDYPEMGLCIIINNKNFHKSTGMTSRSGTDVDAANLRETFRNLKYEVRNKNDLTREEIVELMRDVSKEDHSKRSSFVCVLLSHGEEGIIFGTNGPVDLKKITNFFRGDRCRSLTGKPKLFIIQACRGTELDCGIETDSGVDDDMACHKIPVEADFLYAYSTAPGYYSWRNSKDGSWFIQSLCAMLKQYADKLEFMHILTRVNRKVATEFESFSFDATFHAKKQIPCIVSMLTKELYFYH
Sequence of Cytochrome P450 3A4 (Homo sapiens) (P08684 whole entry, looked up): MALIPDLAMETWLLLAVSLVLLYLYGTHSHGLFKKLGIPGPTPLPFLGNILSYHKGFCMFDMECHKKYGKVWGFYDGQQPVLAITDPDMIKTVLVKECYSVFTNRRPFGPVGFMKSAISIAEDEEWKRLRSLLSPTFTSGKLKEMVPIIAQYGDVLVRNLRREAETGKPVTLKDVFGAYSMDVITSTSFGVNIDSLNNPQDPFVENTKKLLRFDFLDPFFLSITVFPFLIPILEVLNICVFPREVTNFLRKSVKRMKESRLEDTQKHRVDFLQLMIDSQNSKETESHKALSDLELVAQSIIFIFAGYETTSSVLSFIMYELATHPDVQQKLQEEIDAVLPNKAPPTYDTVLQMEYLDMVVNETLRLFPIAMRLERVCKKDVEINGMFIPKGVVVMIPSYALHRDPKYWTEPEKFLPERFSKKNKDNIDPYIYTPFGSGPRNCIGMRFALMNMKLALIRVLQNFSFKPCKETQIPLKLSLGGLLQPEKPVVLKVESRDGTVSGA
Sequence of Cytochrome P450 2C19 (Homo sapiens) (P33261 whole entry, looked up): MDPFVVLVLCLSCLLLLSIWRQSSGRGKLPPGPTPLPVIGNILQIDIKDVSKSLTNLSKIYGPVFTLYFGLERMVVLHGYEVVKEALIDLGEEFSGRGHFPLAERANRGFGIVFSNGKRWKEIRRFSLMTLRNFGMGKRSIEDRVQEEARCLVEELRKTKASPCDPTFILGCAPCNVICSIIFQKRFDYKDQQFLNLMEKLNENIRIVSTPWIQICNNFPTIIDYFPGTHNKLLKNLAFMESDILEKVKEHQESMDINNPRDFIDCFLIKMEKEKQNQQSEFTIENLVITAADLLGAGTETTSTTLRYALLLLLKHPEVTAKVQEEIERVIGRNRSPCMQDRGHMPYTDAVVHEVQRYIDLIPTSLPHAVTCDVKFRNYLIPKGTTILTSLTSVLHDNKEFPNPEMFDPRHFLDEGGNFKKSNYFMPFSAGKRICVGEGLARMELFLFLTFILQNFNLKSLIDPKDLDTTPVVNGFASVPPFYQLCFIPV

As a reminder, the AC50 is the concentration at which the activity in the assay is half-maximal. Turning to `CCCCCCC(=O)OCC`, the result (in the assay with Caspase-3 (Homo sapiens); in assay [1]; in assay [3]; with CYP2C8 (gene 1558); with CYP2C9 (gene 1559); with CYP2E1 (gene 1571)) was inactive. Besides, the result (with CYP4A11 (gene 1579); in [6]; in assay [7]; in assay [8]; in assay [9]; in [10]) was inactive. For the same molecule, the molecule was classed as inactive (in the assay with CYP3A5 (gene 1577); in [11]; in [12]; in assay [13]). Further, the AC50 in [2] was 23 µM (active); in assay [4], 6.44 µM (active); in assay [5], 8.96 µM (active).
Take `COC(=O)c1ccc(O)cc1`: the molecule was classed as inactive (with Caspase-3 (Homo sapiens); in assay [2]; in [3]; in assay [4]; in [5]; with CYP2C8 (gene 1558)). For the same molecule, the outcome (in the assay with CYP2C9 (gene 1559); in the assay with CYP2E1 (gene 1571); in the assay with CYP4A11 (gene 1579); in [6]; in [7]; in assay [8]) was inactive. In addition, the molecule was called inactive (in assay [9]; in assay [14]; in assay [10]; with CYP3A5 (gene 1577); in [11]; in assay [12]). Further, in assay [13], the molecule was called inactive.
For `CCc1c(C(=O)NN2CCCCC2)nn(-c2ccc(Cl)cc2Cl)c1-c1ccc(Br)cc1`, the concentration at half-maximal activity (AC50) in the assay with Caspase-3 (Homo sapiens) is 50 µM (active); in [2], 91.8 µM (active); in assay [4], 30 µM (active); in assay [5], 34.6 µM (active); with CYP2C8 (gene 1558), 23.6 µM (active); in the assay with CYP2C9 (gene 1559), 30.4 µM (active). In addition, the concentration at half-maximal activity (AC50) is 22.4 µM (active) with CYP2E1 (gene 1571); 15.9 µM (active) in the assay with CYP4A11 (gene 1579); 31.7 µM (active) in assay [6]; 32.5 µM (active) in [7]; 12.2 µM (active) in [9]; 23.1 µM (active) in [10]. In addition, the AC50 was 50 µM (active) with CYP3A5 (gene 1577), 36.2 µM (active) in assay [11], 15.8 µM (active) in assay [12] and 37.6 µM (active) in assay [13]. Also, the call in assay [3], in assay [8] and in [14] was inactive.
As for `Nc1ccc(S(=O)(=O)c2ccc(N)cc2)cc1`, the molecule was called inactive (with Caspase-3 (Homo sapiens); in assay [2]; in assay [3]; in the assay with CYP2C8 (gene 1558); with CYP2C9 (gene 1559); in the assay with CYP4A11 (gene 1579)). In addition, the molecule was classed as inactive (in assay [6]; in [7]; in [9]; in assay [14]; in [10]; in the assay with CYP3A5 (gene 1577)). Also, the molecule was classed as inactive in [11], in assay [12] and in [13]. The AC50 was 12.7 µM (active) in assay [1], 32.4 µM (active) in assay [4] and 5.9 µM (active) with CYP2E1 (gene 1571).
